Experimental findings from the supplement of paper PMC10723795 are described below.

± gives the standard deviation of the averaged measurements.

The test has as its system BJ5TA. The test is described as follows: nucleolar normality score relative to DMSO (fraction of DMSO control); RPE1 is a non-cancer human cell line; higher = more normal nucleoli (less nucleolar stress). How it is done: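 Selected screen hits were validated in hTERT lines (BJ5TA, CHON-002, RPE1) and cancer lines (DLD1, HCT116). Cells were immunostained for nucleolin and UBF and the nucleolar normality score was measured per field of view, with 4 fields per drug. Scores are normalized to each cell line's own DMSO control. Dose and time are not stated for this panel.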
Regarding `CN1CC[C@H](c2c(O)cc(O)c3c(=O)cc(-c4ccccc4Cl)oc23)[C@H](O)C1` [Flavopiridol], the nucleolar normality score was found to be 0.202 ± 0.03.
The result for `CC(C)c1c2cc(-c3ccnc(NC4CCC(NC5CCOCC5)CC4)n3)ccc2nn1C` (configuration not stated) reads 0.317 ± 0.025; that for `Cc1nc(-c2cn3c(n2)-c2ccc(-c4cnn(C(C)(C)C(N)=O)c4)cc2OCC3)n(C(C)C)n1` [Taselisib], 0.347 ± 0.013.
Molecule `COC[C@H](NC(=O)c1cnc(C)s1)C(=O)N[C@@H](COC)C(=O)N[C@@H](Cc1ccccc1)C(=O)[C@@]1(C)CO1` [Oprozomib] yielded a nucleolar normality score of 0.449 ± 0.043.
The result for `COc1cccc2c1C(=O)c1c(O)c3c(c(O)c1C2=O)C[C@@](O)(C(=O)CO)C[C@@H]3O[C@H]1C[C@H](N)[C@H](O)[C@H](C)O1` [Doxorubicin] reads 0.129 ± 0.025; that for `CC(C)c1cc(C(=O)N2Cc3ccc(CN4CCN(C)CC4)cc3C2)c(O)cc1O` [Onalespib], 0.294 ± 0.019; that for `CCc1cnn2c(NCc3ccc[n+]([O-])c3)cc(N3CCCC[C@H]3CCO)nc12` [Dinaciclib], 0.242 ± 0.0091.
The result for `Cc1cnc(CNC(=O)c2c(=O)c3ccc(N4CCCN(C)CC4)nc3n3c2sc2ccccc23)cn1` reads 0.107 ± 0.0069; that for `CN(C)CCNC(=O)c1cccn2c(=O)c3cc4ccccc4cc3nc12`, 0.0738 ± 0.013.
The molecule `CC(C)C[C@H](NC(=O)[C@H](CCc1ccccc1)NC(=O)CN1CCOCC1)C(=O)N[C@@H](Cc1ccccc1)C(=O)N[C@@H](CC(C)C)C(=O)[C@@]1(C)CO1` [Carfilzomib] had a nucleolar normality score of 0.328 ± 0.027.
Turning to `CC(C)n1nc(-c2ccc3oc(N)nc3c2)c2c(N)ncnc21` [Sapanisertib], the nucleolar normality score came out at 0.418 ± 0.049.
`C=CCNC1=C2C[C@@H](C)C[C@H](OC)[C@H](O)[C@@H](C)/C=C(\C)[C@H](OC(N)=O)[C@@H](OC)/C=C\C=C(/C)C(=O)NC(=CC1=O)C2=O` registered a nucleolar normality score of 0.306 ± 0.0062.
